We go through 13 compounds from PubChem BioAssay (NCI).

Common to all, as to assay: NCI-60 one-dose screen, 48 h (100 = growth as untreated, 0 = no growth, -100 = all killed)
In one experiment the test system is RPMI-8226 leukemia. To be noted: 10 µM unless noted.
The subject of another experiment is OVCAR-8 ovarian. To be noted: 10 µM unless noted.
The next experiment has as its system OVCAR-5 ovarian. To be noted: 10 µM unless noted.
The next experiment relates to OVCAR-4 ovarian. To be noted: 10 µM unless noted.
Another experiment relates to SK-OV-3 ovarian. To be noted: 10 µM unless noted.
The next experiment deals with IGROV1 ovarian. To be noted: 10 µM unless noted.
The test system of another experiment is OVCAR-3 ovarian. To be noted: 10 µM unless noted.
The subject of another experiment is HS 578T breast. To be noted: 10 µM unless noted.
Another experiment has as its system NCI/ADR-RES ovarian. To be noted: 10 µM unless noted.
A further experiment concerns T-47D breast. To be noted: 10 µM unless noted.
The test system of the next experiment is MDA-MB-435 melanoma. To be noted: 10 µM unless noted.
The test system of the next experiment is SW-620 colon. To be noted: 10 µM unless noted.
In the next experiment the test system is MCF7 breast.
In the next experiment the test system is HCT-116 colon. To be noted: 10 µM unless noted.
Another experiment deals with HCC-2998 colon. To be noted: 10 µM unless noted.
A further experiment relates to KM12 colon. To be noted: 10 µM unless noted.
Another experiment deals with BT-549 breast. To be noted: 10 µM unless noted.

Several values for one entry are separate records, joined by “and”; a condition that tells them apart may be missing. Equal entries are not always repeated. About 83,000 compounds went through this panel and 20% of them were active in at least one assay; those are over-represented in the sample as a whole.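 Negative percent growth values reflect cell death: -40 means 40% of the cells present at the start died, and -100 means all died.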 Values without a mark were called inactive. Activity calls are given as the source filed them. Rule for the calls: active = growth percent below 10; inactive = the rest.

With `CCCOc1ccc2c(c1)CC[C@@H]1[C@@H]2CC[C@@]2(C)[C@H]1CC[C@]2(C)O`, the growth in the experiment on RPMI-8226 leukemia was 56.5%; with OVCAR-8 ovarian it was 74%; in the experiment on OVCAR-5 ovarian, 76.7%; in the experiment on OVCAR-4 ovarian it was 81%; in the experiment with SK-OV-3 ovarian, 75.3%; with IGROV1 ovarian, 118%. The growth was 104% in the experiment on OVCAR-3 ovarian; 85% with HS 578T breast; 79.7% in the experiment on NCI/ADR-RES ovarian; 83.4% with T-47D breast; 84.3% in the experiment with MDA-MB-435 melanoma; 53.8% in the experiment with SW-620 colon. The growth was 101% in the experiment with MCF7 breast (10 µM unless noted), 83.9% with HCT-116 colon, 74.7% in the experiment with HCC-2998 colon and 35.6% in the experiment on KM12 colon.
`c1ccc2c(c1)[nH]c1c2cc[n+]2cc3c(cc12)CCCC3`: the growth in the experiment with RPMI-8226 leukemia is 32.6%; with OVCAR-8 ovarian, 10.7%; in the experiment with OVCAR-5 ovarian, 48.1%; with OVCAR-4 ovarian it was 38.9%; in the experiment on SK-OV-3 ovarian it was 23.4%; in the experiment with IGROV1 ovarian it was 66.4%. Also, the growth in the experiment with OVCAR-3 ovarian is 20.9%; with NCI/ADR-RES ovarian, 97.7%; in the experiment on T-47D breast, -13.8% (active); with BT-549 breast, 72.7%; with MDA-MB-435 melanoma, 11.5%; in the experiment on SW-620 colon, 20.7%. In addition, the growth was -13.9% (active) in the experiment on MCF7 breast (10 µM); -78.5% (active) and -87.5% (active) in the experiment on MCF7 breast (100 µM); 14.7% with HCT-116 colon; 24.6% in the experiment on HCC-2998 colon; 26.4% in the experiment on KM12 colon.
Regarding `COc1ccc2c(c1)nc(N)c1c3cc(C)c(C)cc3cn21`, the growth is 81.1% in the experiment with RPMI-8226 leukemia; 82.3% with OVCAR-8 ovarian; 111% in the experiment with OVCAR-5 ovarian; 78.5% in the experiment with OVCAR-4 ovarian; 86.8% with SK-OV-3 ovarian; 77.2% with IGROV1 ovarian. The growth in the experiment on OVCAR-3 ovarian is 70.6%; in the experiment with NCI/ADR-RES ovarian, 37.3%; in the experiment on T-47D breast it was 63.8%; in the experiment on BT-549 breast, 94.5%; in the experiment with MDA-MB-435 melanoma, -18% (active); in the experiment on SW-620 colon, 41.9%. Also, the growth in the experiment with HCT-116 colon is 49.6%; with HCC-2998 colon it was 85.9%; in the experiment on KM12 colon, 46.8%.
Regarding `O=C(Nc1cccc([N+](=O)[O-])c1)c1cccc(C(=O)Nc2cccc([N+](=O)[O-])c2)c1`, the growth with RPMI-8226 leukemia is 65.9%; in the experiment with OVCAR-8 ovarian it was 28.6%; in the experiment on OVCAR-5 ovarian, 95.6%; in the experiment on OVCAR-4 ovarian, 56.9%; with SK-OV-3 ovarian, 68.6%; in the experiment with OVCAR-3 ovarian, 71.1%. The growth is 9.17% (active) in the experiment with HS 578T breast; 62.2% in the experiment on NCI/ADR-RES ovarian; 68.4% in the experiment on T-47D breast; -4.34% (active) in the experiment on BT-549 breast; 83.1% with MDA-MB-435 melanoma; 92.8% in the experiment on SW-620 colon. For the same compound, the growth in the experiment with MCF7 breast (10 µM unless noted) is 68.3%; with HCT-116 colon, 78.4%; in the experiment with HCC-2998 colon, 88.2%.
As to `COc1ccc2nc(-c3ccc(-n4cncc4-c4ccc(OC)c(N)c4)cc3)sc2c1`, the growth was 88.2% in the experiment on RPMI-8226 leukemia; 96.8% with OVCAR-8 ovarian; 108% in the experiment with OVCAR-5 ovarian; 87% in the experiment on OVCAR-4 ovarian; 117% with SK-OV-3 ovarian; 113% in the experiment with IGROV1 ovarian. Moreover, the growth in the experiment on HS 578T breast is 101%; in the experiment on NCI/ADR-RES ovarian, 115%; in the experiment with T-47D breast, 102%; with BT-549 breast, 102%; in the experiment with MDA-MB-435 melanoma it was 105%; with SW-620 colon it was 97.4%. Besides, the growth in the experiment with MCF7 breast (10 µM unless noted) is 82.1%; in the experiment with HCT-116 colon, 98.4%; with HCC-2998 colon it was 111%; with KM12 colon, 105%.
On to `Cn1[nH]cc(/C=N/C(N)=O)c1=O`, for which the growth in the experiment on RPMI-8226 leukemia is 105%; with OVCAR-8 ovarian, 105%; in the experiment on OVCAR-5 ovarian, 102%; in the experiment on OVCAR-4 ovarian it was 106%; in the experiment on SK-OV-3 ovarian, 110%; in the experiment on IGROV1 ovarian, 124%. The growth in the experiment with HS 578T breast was 109%; with NCI/ADR-RES ovarian it was 108%; in the experiment on T-47D breast, 104%; in the experiment on BT-549 breast, 113%; in the experiment with MDA-MB-435 melanoma it was 119%; with SW-620 colon, 102%. Also, the growth in the experiment with MCF7 breast (10 µM unless noted) is 99.6%; with HCT-116 colon, 109%; in the experiment on HCC-2998 colon it was 103%.
With `COc1ccc(/C=N\Nc2ccc([N+](=O)[O-])cn2)cc1OC`, the growth in the experiment with RPMI-8226 leukemia was 40%; in the experiment with OVCAR-8 ovarian, 14.6%; in the experiment with OVCAR-5 ovarian, 22.2%; in the experiment on OVCAR-4 ovarian, -56.6% (active); with SK-OV-3 ovarian it was 36.8%; with IGROV1 ovarian, 23.2%. Moreover, the growth in the experiment on OVCAR-3 ovarian was 47%; with NCI/ADR-RES ovarian, 65%; with T-47D breast it was -7.26% (active); in the experiment with MDA-MB-435 melanoma, 72.9%; in the experiment with SW-620 colon, 61.5%; in the experiment on MCF7 breast (10 µM unless noted), 74.7%. Also, the figures for the growth with HCT-116 colon, in the experiment with HCC-2998 colon and with KM12 colon were 17.1%, 99.7% and 44.1%, respectively.
On to `COc1ccc(/C(=C2\O[C@@H]([C@H](O)CO)[C@H]3OC(C)(C)O[C@@H]23)c2cc(OC)c(OC)c(OC)c2)cc1O`, for which the growth in the experiment with RPMI-8226 leukemia was 73.3%; in the experiment with OVCAR-8 ovarian, 107%; in the experiment with OVCAR-5 ovarian it was 90%; in the experiment with OVCAR-4 ovarian, 104%; in the experiment with SK-OV-3 ovarian it was 106%; in the experiment on IGROV1 ovarian, 100%. Further, the growth in the experiment on OVCAR-3 ovarian is 97.4%; in the experiment with NCI/ADR-RES ovarian, 24.5%; in the experiment on T-47D breast, 102%; in the experiment with BT-549 breast it was 82%; in the experiment on MDA-MB-435 melanoma, -23.9% (active); in the experiment on MCF7 breast (10 µM unless noted), 95.7%. Also, the growth was 89.3% with HCT-116 colon and 9.46% (active) in the experiment on KM12 colon.
Regarding `Cc1cc(Cl)ccc1Nc1nc(C(F)(F)F)ccc1C(=O)NCC(=O)N/N=C/c1c(Cl)cccc1Cl`, the growth with RPMI-8226 leukemia is -20.6% (active); in the experiment with OVCAR-8 ovarian, 73.4%; with OVCAR-5 ovarian, 87.8%; with OVCAR-4 ovarian, 86.4%; in the experiment with SK-OV-3 ovarian it was 88.5%; in the experiment on IGROV1 ovarian, 35.4%. Besides, the growth was 77% in the experiment on NCI/ADR-RES ovarian; 51.9% in the experiment with T-47D breast; 85.5% in the experiment on BT-549 breast; 79.6% with MDA-MB-435 melanoma; 80.3% with SW-620 colon; 56.2% with MCF7 breast (10 µM unless noted). In addition, the growth is 57.7% in the experiment on HCT-116 colon, 92.9% with HCC-2998 colon and 50.4% in the experiment on KM12 colon.
As for `Nc1ncc(-c2cnn(C3CCNCC3)c2)cc1-c1nc2cc(Cl)ccc2o1`, the growth in the experiment with RPMI-8226 leukemia is -81% (active); in the experiment with OVCAR-8 ovarian, -52.5% (active); in the experiment on OVCAR-5 ovarian, -81.2% (active); in the experiment with OVCAR-4 ovarian it was -83.1% (active); in the experiment with SK-OV-3 ovarian, -81.5% (active); in the experiment with OVCAR-3 ovarian, -100% (active). For the same compound, the growth with HS 578T breast was -68.4% (active); in the experiment on NCI/ADR-RES ovarian, -50.5% (active); in the experiment on T-47D breast, -77.4% (active); in the experiment on BT-549 breast, 61.3%; with MDA-MB-435 melanoma, -100% (active); with SW-620 colon, -100% (active). The growth was -93.3% (active) in the experiment with MCF7 breast (10 µM unless noted), -100% (active) in the experiment with HCT-116 colon, -100% (active) in the experiment with HCC-2998 colon and -100% (active) in the experiment with KM12 colon.
With `O=C(Oc1ccc[nH]c1=O)c1cccc(Cl)c1`, the growth in the experiment with RPMI-8226 leukemia is 108%; with OVCAR-8 ovarian, 113%; in the experiment with OVCAR-5 ovarian, 97.5%; in the experiment with OVCAR-4 ovarian, 54.6%; with SK-OV-3 ovarian, 103%; with OVCAR-3 ovarian, 102%. The growth in the experiment on HS 578T breast is 154%; in the experiment on NCI/ADR-RES ovarian, 99.1%; in the experiment with T-47D breast, 99.2%; in the experiment with BT-549 breast, 88.4%; with MDA-MB-435 melanoma, 108%; in the experiment on SW-620 colon, 115%. Also, the growth in the experiment with MCF7 breast (10 µM unless noted) was 93.9%; with HCT-116 colon it was 88.5%; with HCC-2998 colon, 106%; in the experiment with KM12 colon, 104%.
`COc1ccc2c(c1)[nH]c(=O)c1c3cc(OC)c(OC)cc3cn21`: the growth in the experiment with RPMI-8226 leukemia was -72.3% (active); in the experiment on OVCAR-8 ovarian, 16%; in the experiment with OVCAR-5 ovarian it was 49.4%; with OVCAR-4 ovarian it was 44.2%; in the experiment with SK-OV-3 ovarian it was 40.2%; with IGROV1 ovarian, -9.03% (active). For the same compound, the growth with NCI/ADR-RES ovarian is 14.8%; with T-47D breast it was 74.1%; with BT-549 breast it was 10.5%; in the experiment with MDA-MB-435 melanoma it was -20.3% (active); with SW-620 colon it was 31.7%; with MCF7 breast (10 µM unless noted) it was 17.5%. The growth in the experiment with HCT-116 colon was -18.8% (active); in the experiment with HCC-2998 colon, 25.8%; with KM12 colon it was -33% (active).
`CN(C)c1ccc2c(c1)/C(=N/O)c1ccccc1-2`: the growth is 107% in the experiment on RPMI-8226 leukemia; 97.6% in the experiment on OVCAR-8 ovarian; 96.2% in the experiment with OVCAR-5 ovarian; 82.6% in the experiment on OVCAR-4 ovarian; 90.1% in the experiment with SK-OV-3 ovarian; 93.4% in the experiment on OVCAR-3 ovarian. The growth in the experiment with HS 578T breast is 36.4%; in the experiment with NCI/ADR-RES ovarian, 41.9%; in the experiment on T-47D breast it was 85.5%; with BT-549 breast, 91.7%; with MDA-MB-435 melanoma, -8.86% (active); in the experiment with SW-620 colon, 50.3%. For the same compound, the growth is 19.9% with MCF7 breast (10 µM unless noted), 39.4% with HCT-116 colon, 101% in the experiment on HCC-2998 colon and 35.2% with KM12 colon.
